Experimental data taken from PubChem BioAssay (EPA / NIEHS).
Activity calls are given as the source filed them. The calls were made as follows: active = hit-call score of the fitted dose curve at least 0.9, where 1 is the maximum; inactive = score below 0.9.

Assays:
[1] = biological target: Transcriptional activator Myb (Homo sapiens) (UniProt P10242); test: ATG_Myb_CIS: Attagene CIS-FACTORIAL HepG2 Assay for human Myeloblastosis (Myb) Proto-Oncogene Transcription Factor (AID 2282986); details: HepG2 Attagene CIS-FACTORIAL Myb reporter transcription; actives raise or lower the signal
Chain of Transcriptional activator Myb (Homo sapiens) (P10242 whole entry, looked up): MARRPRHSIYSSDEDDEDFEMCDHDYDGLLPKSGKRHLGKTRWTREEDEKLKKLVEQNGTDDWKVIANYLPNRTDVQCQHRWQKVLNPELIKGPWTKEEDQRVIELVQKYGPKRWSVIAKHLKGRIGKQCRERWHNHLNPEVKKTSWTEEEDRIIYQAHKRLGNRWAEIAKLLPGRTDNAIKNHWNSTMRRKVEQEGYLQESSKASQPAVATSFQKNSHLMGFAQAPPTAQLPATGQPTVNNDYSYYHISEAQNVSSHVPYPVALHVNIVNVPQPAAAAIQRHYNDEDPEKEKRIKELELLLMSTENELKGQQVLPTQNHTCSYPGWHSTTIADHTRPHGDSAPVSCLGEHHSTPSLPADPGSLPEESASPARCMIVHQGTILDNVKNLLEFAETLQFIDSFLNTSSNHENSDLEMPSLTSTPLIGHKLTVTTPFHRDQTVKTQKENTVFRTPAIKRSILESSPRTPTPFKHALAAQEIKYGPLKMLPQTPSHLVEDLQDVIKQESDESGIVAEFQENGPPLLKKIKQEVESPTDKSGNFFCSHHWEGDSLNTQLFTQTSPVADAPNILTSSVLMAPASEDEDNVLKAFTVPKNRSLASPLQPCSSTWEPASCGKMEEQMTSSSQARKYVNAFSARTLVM
In short: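 HepG2, transient MRTU transfection (cis-element promoters, endogenous TF activity), 24 h compound exposure. Readout: reporter mRNA via RT-PCR, 6-FAM labeling, HpaI digest, capillary electrophoresis. Gain/loss fit vs DMSO.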

[2] = biological target: Nuclear respiratory factor 1 (Homo sapiens) (UniProt Q16656); test: ATG_NRF1_CIS: Attagene CIS-FACTORIAL HepG2 Assay for human Nuclear Respiratory Factor 1 (NRF1) Orphan Gene (AID 2282987); details: HepG2 NRF1 cis-element reporter, Attagene multiplex; actives raise or lower the signal
Chain of Nuclear respiratory factor 1 (Homo sapiens) (Q16656 whole entry, looked up): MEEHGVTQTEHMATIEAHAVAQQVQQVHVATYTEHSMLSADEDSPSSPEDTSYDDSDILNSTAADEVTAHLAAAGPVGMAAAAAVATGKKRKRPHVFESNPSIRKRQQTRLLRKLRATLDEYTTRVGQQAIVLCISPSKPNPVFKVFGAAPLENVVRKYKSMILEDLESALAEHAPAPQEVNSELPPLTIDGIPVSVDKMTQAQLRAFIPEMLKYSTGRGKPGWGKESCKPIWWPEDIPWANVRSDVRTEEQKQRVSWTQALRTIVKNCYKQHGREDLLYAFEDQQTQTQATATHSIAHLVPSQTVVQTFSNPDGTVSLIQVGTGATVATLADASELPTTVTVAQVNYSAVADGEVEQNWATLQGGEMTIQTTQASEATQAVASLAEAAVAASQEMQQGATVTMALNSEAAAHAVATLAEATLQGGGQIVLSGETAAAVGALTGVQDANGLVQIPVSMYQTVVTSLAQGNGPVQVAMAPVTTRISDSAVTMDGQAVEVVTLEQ
In short: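 Endogenous NRF1-driven reporter transcription measured in transiently transfected human HepG2 liver cells. Readout: reporter mRNA by RT-PCR and capillary electrophoresis with fluorescence detection, 24 h post-dosing. Gain or loss of signal fitted relative to DMSO baseline.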

[3] = ATG_NFI_CIS: Attagene CIS-FACTORIAL HepG2 Assay for human Nuclear Factor I (NFI) (AID 2282989); details: HepG2 cis-regulatory reporter, NFI response element transcription; actives raise or lower the signal
In short: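 Cells: human liver HepG2, transiently transfected with promoter-regulated reporter transcription units. Exposure 24 h. Detection: fluorescent RT-PCR products separated by capillary electrophoresis, normalised to DMSO negative control.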

[4] = biological target: Myc proto-oncogene protein (Homo sapiens) (UniProt P01106); test: ATG_Myc_CIS: Attagene CIS-FACTORIAL HepG2 Assay for human Myelocytomatosis (Myc) Proto-Oncogene Transcription Factor (AID 2282990); details: HepG2, Attagene cis-reporter transcription factor activity; actives raise or lower the signal
Chain of Myc proto-oncogene protein (Homo sapiens) (P01106 whole entry, looked up): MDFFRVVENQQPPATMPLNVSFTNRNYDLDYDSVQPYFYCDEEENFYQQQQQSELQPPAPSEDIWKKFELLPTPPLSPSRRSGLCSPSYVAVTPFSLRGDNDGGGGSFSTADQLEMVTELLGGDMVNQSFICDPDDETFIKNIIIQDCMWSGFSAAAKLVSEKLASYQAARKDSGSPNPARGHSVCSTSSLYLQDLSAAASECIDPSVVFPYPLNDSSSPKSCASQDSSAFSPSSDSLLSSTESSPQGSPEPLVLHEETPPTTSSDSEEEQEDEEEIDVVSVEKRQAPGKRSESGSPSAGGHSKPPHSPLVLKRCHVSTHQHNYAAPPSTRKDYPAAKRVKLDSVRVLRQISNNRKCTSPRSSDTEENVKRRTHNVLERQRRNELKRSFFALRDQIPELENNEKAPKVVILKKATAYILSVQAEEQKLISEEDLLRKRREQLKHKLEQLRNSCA
In short: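 Transiently transfected HepG2 cells bearing cis-promoter reporter units for endogenous transcription factors; 24 h exposure. Reporter mRNA measured by RT-PCR, 6-FAM primer extension, HpaI cut and capillary electrophoresis; bidirectional fit relative to DMSO.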

[5] = ATG_NF_kB_CIS: Attagene CIS-FACTORIAL HepG2 Assay for human Nuclear Factor Kappa B (NF-kB) (AID 2282991); details: HepG2 Attagene cis-factorial NF-kB reporter mRNA; actives raise or lower the signal
In short: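 Read-out: reporter transcript levels quantified by RT-PCR plus capillary electrophoresis of 6-FAM-labelled, HpaI-cut fragments. Transfected HepG2 cells, 24 h compound exposure, endogenous NF-kB-driven cis element; gain or loss scored versus DMSO.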

[6] = ATG_NRF2_ARE_CIS: Attagene CIS-FACTORIAL HepG2 Assay for human Nuclear Factor Erythroid 2 Related Factor 2 (NFR2) response to Antioxidant Response Elements (ARE) (AID 2282992); details: HepG2 Attagene ARE/NRF2 reporter, transcription factor activity; actives raise or lower the signal
In short: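 Endogenous transcription factor activity in human liver HepG2 cells is tracked via a cis-element-driven reporter within a multiplexed set. mRNA induction is read by RT-PCR and capillary electrophoresis after 24 h, with DMSO as baseline.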

[7] = ATG_Oct_MLP_CIS: Attagene CIS-FACTORIAL HepG2 Assay for human Octamer-Binding Transcription Factor (Oct) (AID 2282993); details: HepG2 Attagene cis-factorial Oct reporter, mRNA; actives raise or lower the signal
In short: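 HepG2, transient MRTU transfection, cis promoter elements; 24 h dosing; RT-PCR/CE fluorescence read-out of reporter mRNA; fit both directions vs DMSO.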

[8] = biological target: Cellular tumor antigen p53 (Homo sapiens) (UniProt P04637); test: ATG_p53_CIS: Attagene CIS-FACTORIAL HepG2 Assay for human p53 Transcription Factor (AID 2282994); details: HepG2 p53 cis-element reporter, Attagene mRNA; actives raise or lower the signal
Chain of Cellular tumor antigen p53 (Homo sapiens) (P04637 whole entry, looked up, the tested form may be a part): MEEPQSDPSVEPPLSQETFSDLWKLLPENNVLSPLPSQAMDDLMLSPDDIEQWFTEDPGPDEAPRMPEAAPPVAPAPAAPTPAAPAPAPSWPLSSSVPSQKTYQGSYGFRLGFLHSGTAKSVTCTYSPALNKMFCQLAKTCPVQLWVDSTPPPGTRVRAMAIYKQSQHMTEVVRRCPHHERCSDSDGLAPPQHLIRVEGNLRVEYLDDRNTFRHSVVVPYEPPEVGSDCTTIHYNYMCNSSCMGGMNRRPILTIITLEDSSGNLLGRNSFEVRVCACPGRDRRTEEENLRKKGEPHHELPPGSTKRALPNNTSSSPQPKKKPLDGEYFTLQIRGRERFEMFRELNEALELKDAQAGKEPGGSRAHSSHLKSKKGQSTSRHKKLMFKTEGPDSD
In short: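 Steps: transfect HepG2 with multiplexed cis reporter constructs; dose chemicals 24 h; extract RNA, reverse-transcribe, PCR-amplify reporter sequences; FAM-label, HpaI-digest, resolve fragments by CE. Activity fitted both directions relative to DMSO.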

[9] = BSK_3C_TissueFactor: BioMAP Diversity Plus: 3C Assay for Tissue Factor Biomarker Activity (AID 2282997); details: BioMAP 3C HUVEC, tissue factor biomarker readout; actives raise or lower the signal
In short: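 Tissue factor on primary human umbilical vein endothelium was read by ELISA 24 h after dosing, gain or loss relative to DMSO. Cytotoxicity ran alongside via SRB (0.1%, TCA-fixed, 560 nm).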

[10] = BSK_3C_uPAR: BioMAP Diversity Plus: 3C Assay for Urokinase-type plasminogen activator receptor (uPAR) Biomarker Activity (AID 2282998); details: BioMAP 3C HUVEC, uPAR biomarker ELISA; actives raise or lower the signal
In short: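 A multiplexed primary-cell system built on human umbilical vein endothelium was used, with chemical present for 24 h before reading. Cell-surface uPAR was detected by ELISA; signal change in either direction counted against DMSO.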

Measured: AC50

COc1cc(Cl)c(OC)cc1Cl
inactive: all assays above

CNC(=O)N(C)c1nnc(C(C)(C)C)s1
active: [6] 60.1 µM
inactive: all other assays above

CSC(=O)c1c(C(F)F)nc(C(F)(F)F)c(C(=O)SC)c1CC(C)C
active: [10] 32.6 µM
not listed: [5]
inactive: all other assays above

O=C1C2CC=CCC2C(=O)N1SC(Cl)(Cl)Cl (centres undefined)
inactive: all assays above

CC(C)Oc1cccc(NC(=O)c2ccccc2C(F)(F)F)c1
active: [6] 6.33 µM | [7] 11.7 µM
inactive: all other assays above

O=C(O)c1c(Cl)ccc2cc(Cl)cnc12
not listed: [8]
inactive: all other assays above

Cc1cc(C)nc(Nc2ccccc2)n1
active: [6] 21.6 µM | [7] 12 µM
not listed: [2]
inactive: all other assays above

COc1ccc(-c2ccccc2)cc1NNC(=O)OC(C)C
active: [6] 6.71 µM | [7] 0.882 µM
inactive: all other assays above

COCC(=O)N(c1c(C)cccc1C)C(C)C(=O)OC (centres undefined)
active: [6] 50 µM
not listed: [5]
inactive: all other assays above

CCSC(=O)N1CCCCCC1
inactive: all assays above

CC(C)=CC1C(C(=O)OCc2coc(Cc3ccccc3)c2)C1(C)C (centres undefined)
active: [6] 13.8 µM | [7] 6.38 µM | [10] 12 µM
not listed: [8]
inactive: all other assays above

Cc1nc(N(C)C)nc(OC(=O)N(C)C)c1C
not listed: [5] | [8]
inactive: all other assays above

C=C(C)CN(CC)c1c([N+](=O)[O-])cc(C(F)(F)F)cc1[N+](=O)[O-]
active: [6] 4.69 µM
not listed: [2]
inactive: all other assays above

COC(=O)N(C(=O)N1CO[C@@]2(C(=O)OC)Cc3cc(Cl)ccc3C2=N1)c1ccc(OC(F)(F)F)cc1
active: [6] 4.35 µM | [7] 1.71 µM
not listed: [5]
inactive: all other assays above

Cc1cnc(C2=NC(C)(C(C)C)C(=O)N2)c(C(=O)O)c1 (centres undefined)
active: [6] 13 µM
not listed: [5]
inactive: all other assays above

CCOC(=O)C(C)OC(=O)c1cc(Oc2ccc(C(F)(F)F)cc2Cl)ccc1[N+](=O)[O-] (centres undefined)
active: [6] 17.2 µM | [10] 13.3 µM
inactive: all other assays above

COC(=O)c1c(C(F)F)nc(C(F)(F)F)c(C2=NCCS2)c1CC(C)C
active: [6] 2.14 µM | [7] 9.92 µM | [10] 33.4 µM
inactive: all other assays above

CC1(C)CCC(=Cc2ccc(Cl)cc2)C1(O)Cn1cncn1 (centres undefined)
active: [6] 3.91 µM | [7] 13.3 µM
not listed: [5]
inactive: all other assays above

CS(=O)(=O)c1ccc(C(=O)C2C(=O)CCCC2=O)c([N+](=O)[O-])c1
inactive: all assays above

O=c1n(Cl)c(=O)n(Cl)c(=O)n1Cl
not listed: [2]
inactive: all other assays above

C=CCOC(=O)C(C)(C)OC(=O)c1cc(-n2c(=O)cc(C(F)(F)F)n(C)c2=O)ccc1Cl
active: [6] 21.9 µM | [10] 2.18 µM
not listed: [5]
inactive: all other assays above

CN/C(=N\[N+](=O)[O-])NCc1cnc(Cl)s1
not listed: [5]
inactive: all other assays above

CC(C)NC(=O)N1CC(=O)N(c2cc(Cl)cc(Cl)c2)C1=O
active: [6] 7.39 µM | [10] 32.8 µM
inactive: all other assays above

CC1(C)CON(Cc2ccccc2Cl)C1=O
active: [6] 44.1 µM
inactive: all other assays above

CS(=O)(=O)c1cc(C(F)(F)F)ccc1C(=O)c1cnoc1C1CC1
active: [6] 19.1 µM | [7] 50 µM
inactive: all other assays above

CCOP(=O)(OCC)Oc1nc(Cl)c(Cl)cc1Cl
active: [6] 33.4 µM | [7] 50 µM | [10] 20 µM
inactive: all other assays above

CCOc1nc(F)cc2nc(S(=O)(=O)Nc3c(Cl)cccc3Cl)nn12
active: [1] 0.0229 µM
inactive: all other assays above

CCC(C)n1c(=O)[nH]c(C)c(Br)c1=O (centres undefined)
inactive: all assays above

N#CN=C1SCCN1Cc1ccc(Cl)nc1
active: [6] 50 µM
inactive: all other assays above

CC(C)N1C(=O)c2ccccc2NS1(=O)=O
active: [6] 33 µM
inactive: all other assays above

N#Cc1c[nH]cc1-c1cccc2c1OC(F)(F)O2
active: [6] 13.2 µM | [7] 13.9 µM | [10] 12.8 µM
inactive: all other assays above

CCCCC(C#N)(Cn1cncn1)c1ccc(Cl)cc1 (centres undefined)
not listed: [5]
inactive: all other assays above

CNC(=O)Oc1cccc2ccccc12
active: [3] 74.5 µM | [6] 15.6 µM | [7] 50 µM
not listed: [2]
inactive: all other assays above

CCN(CC)c1nc(C)cc(OP(=S)(OC)OC)n1
active: [7] 8.94 µM
inactive: all other assays above
